Data reported in ChEMBL document CHEMBL4513216, “Probing the Open Global Health Chemical Diversity Library for Multistage-Active Starting Points for Next-Generation Antimalarials” (ACS Infect Dis, 2020).
Screen size: about 69,000 compounds; about 8,600 (12%) showed an effect of 50% or more. What follows is part of a selection rich in strong results, with near analogues and random picks from the rest.

tested on: Plasmodium berghei; test: Screen against P. berghei liver stage (PbLuc), transformed with Luciferase, at 10uM; assay type: functional, HepG2; details: tested at 10 uM

Compound | INHIBITION [%]
OCCNC1CSCCc2ccccc21 (centres undefined) | -56.6
Cc1noc(NC(=O)c2cccc(Br)c2)n1 | 88.2
O=C1CC2(CCCCN2C(=O)c2ccsc2)CN1CC1CC1 (centres undefined) | 37.4
Cn1cc(CC2CCN(C(=O)NCc3csc(C4CC4)n3)C2)cn1 (centres undefined) | 11.8
COc1c(Br)c(CC2CC(CO)=NO2)c(OC)c2c1OCO2 (centres undefined) | 22.6
CNC(=O)[C@H]1C[C@@H]2CCN(c3nnc(C)s3)C[C@@H]2O1 | 21.8
CC(=O)c1cccc(OCCCC(=O)N(C)Cc2cscn2)c1 | 5.68
Cc1ccccc1CS(=O)(=O)CC(=O)NCc1ccccc1F | -15.8
COCCN(C)C[C@@H]1CN(Cc2ccnc3ccccc23)C[C@@H]1CO | 17.5
Cc1nc(N2CCCC2)nc2c1CCN(C(=O)NC1CCCC1)CC2 | -6.23
CS(=O)(=O)NCc1cn2c(n1)CN(Cc1cccnc1)CC2 | -12.2
O=C(c1cnc(-c2cccnc2)nc1)N1CCSCC1 | 51.9
Fc1ccc(CN2CC[C@H]3O[C@@H](COCC4CCOCC4)CC[C@H]32)cc1 | 56.3
COC(=O)c1cccn1C1CCN(C(=O)c2cc(F)ccc2C)CC1 | 8.64
COc1ccc(CN(C)CC(O)COCc2ccccc2Cl)c(OC)c1 (centres undefined) | 48.2
CSCC(C)(O)CNS(=O)(=O)c1ccc(Br)cc1 (centres undefined) | -23.5
CC(C)c1nc2c(n1C)CCN(CC(=O)Nc1ccnn1C(C)C)C2 | 27.4
O=C(CCCn1cnnn1)N1CCC(c2ccncc2)CC1 | 31.4
Cn1cc(CN2CCCC(CCc3ccccc3C(F)(F)F)C2)cn1 (centres undefined) | 43
COc1ccc(CN2CCn3c(CNS(C)(=O)=O)nnc3C2)cc1 | 13.1
Cc1ccc(S(=O)(=O)Nc2ccc(=O)n(C)c2)cc1 | 46.5
COc1ccccc1OC1CCN(C(=O)C2CCCN(C)C2)CC1 (centres undefined) | 62.8

Compound | INHIBITION [%]
Cc1cncc(C2CCCN(Cc3ccncc3)C2)n1 (centres undefined) | 60.4
O=C(c1ccno1)N1CCOC[C@H](Oc2ccccc2)C1 | 25.3
CC(C)c1nc(CN2CCCN(Cc3nnc(C4CC4)o3)CC2)no1 | -33.5
CCc1csc(CNC(=O)C(CC)n2cccn2)n1 (centres undefined) | 19.8
CCC1(O)CCCN(c2ncnc3c2c(C)nn3C)C1 (centres undefined) | 13.7
Cc1nn(C)cc1C(=O)N1C[C@@H]2CC[C@H]1CN(S(=O)(=O)N(C)C)C2 | -109
Cc1cc(-c2cnc(NCc3ccncc3)nc2C(C)C)on1 | 94.1
COc1ccc(OC)c(C(O)CNC(=O)Nc2cccnc2OC)c1 (centres undefined) | 17.4
NCCCn1nc(C(F)(F)F)c2c1CCC2 | 27.8
COCC1(C(=O)N[C@H]2CN(c3nnc(C)s3)C[C@@H]2C2CC2)CCC1 | 64.4
OCCNc1nccc(-c2cn3nccc3nc2C2CCCCC2)n1 | 39.7
CCCn1[nH]c(CNc2ccccc2)nc1=O | 32.5
O=C(NCCN1CCCC1)Nc1cc(C(=O)N2CCOCC2)ccc1Cl | 67.5
O=C(C1CCCCC1)N1CCCC2(CCN(c3cnccn3)CC2)C1 | -2.35
CCCC(=O)NC1CCCN(c2nc3ccccc3cc2CO)C1 (centres undefined) | 7.19
COCCNC(=O)c1ccnn1-c1ccc2ccccn12 | 39.3
CCCn1nnnc1COC(=O)C1COc2ccc(Cl)cc2C1 (centres undefined) | 32.3
Cc1ccc(-n2nnnc2SCN2CCCCC2=O)cc1C | 63.8
COc1ccccc1OC1CCN(C(=O)CCCN2CCOCC2)CC1 | 23.8
Cn1cc(N2CC3(COCCN(Cc4nccs4)C3)OCC2=O)cn1 (centres undefined) | 56.7
Cc1c(CS(C)(=O)=O)cccc1NC(=O)CC1CCCC1 | -15.9
O=C(CC1CC1)NC[C@]12COC[C@H]1CN(c1ncccn1)C2 | 88

Compound | INHIBITION [%]
CCS(=O)(=O)N1CC[C@H]2CO[C@H](CN(C)C)[C@H]2C1 | 19.4
Cc1ccc(NC2CCN(C(=O)c3cccc4cccnc34)CC2)nn1 | 11.9
CC1CCCCN1c1nc2c(c(=O)[nH]1)CCN(Cc1ccccn1)C2 (centres undefined) | 36.7
CC(C)c1nnc(NC(=O)CN2C(=O)c3ccccc3NC2C(C)C)s1 (centres undefined) | 19.4
COc1cc(-n2ccnc2-c2ccc(C(=O)O)s2)ccc1NC(C)=O | 17.5
Fc1ccc(C2CN(c3ncnc4nc[nH]c34)CCO2)cc1 (centres undefined) | -28.6
O=C1CO[C@H]2CN(C3CCOCC3)C[C@H]2N1Cc1ccc(F)cc1 | 4.82
Cc1cc(C(=O)NCc2cccs2)nc(N2CCCC2)n1 | -2.28
Cc1ccc2c(c1)c(CNC(C)Cn1nc(C)cc1C)nn2C (centres undefined) | 10.9
c1cncc(C2COC3(CCN(CC4CC4)CC3)C2)c1 (centres undefined) | -18.2
CCN1CC2(CCC1=O)CCN(C(=O)c1ccc(Cl)cc1O)CC2 | 36.8
CN(Cc1ccc(F)cc1)C(=O)CN1CCCCC1Cn1cncn1 (centres undefined) | 48.4
CCc1nc(C2CCCN(C(=O)c3ccccc3F)C2)no1 (centres undefined) | 60.5
O=C(c1ccccn1)N1CCc2c(nc(N3CCCC3)[nH]c2=O)C1 | 50
Cc1nn(C)c(N2CCOCC2)c1CNC1COc2ccccc2C1 (centres undefined) | 5.03
Cc1ccsc1C(=O)N1CCC2(CC(C(=O)N(C)C(C)C)=NO2)C1 (centres undefined) | 56.6
COc1cccc(CC(=O)N2CCCC(c3n[nH]c4nccnc34)C2)c1 (centres undefined) | 2.71
CCN1CCN(C)C2(CCN(Cc3ccsc3)CC2)C1=O | 17.4
Cn1ncc2c(NC3CCCN(C(=O)C4CC4)C3)nc(C(C)(C)C)nc21 (centres undefined) | 62.9
Cn1cc(-c2cc(C(F)(F)F)nn2CCC#N)cn1 | 20.1
Cc1ccccc1CNC(=O)CN1CCCC(Cc2nccn2C)C1 (centres undefined) | -50.8
O=c1[nH]nc2nc(N3CCSCC3)ccn12 | 9.96

Compound | INHIBITION [%]
CCn1ccc(NC(=O)c2cc(C)on2)n1 | -9.21
Cc1cnc(C)c(N2CCC3(CCCN(C4CCOCC4)C3=O)C2)n1 (centres undefined) | -30
Cc1cc(C)n(CCCNC(=O)[C@@H](C)NC(=O)OC(C)(C)C)n1 | 15.8
c1ccc(CCCN2CCCN(c3ncnc4[nH]ccc34)CC2)cc1 | 52.7
CN1CCN([C@@H]2CN(C(=O)CCOc3ccccc3)C[C@H]2O)CC1 | 6.08
Cn1cc(CN2CCC3(CCCN(Cc4ccccn4)C3)CC2)cn1 | -3.19
O=C(NC1CC1)[C@@H]1C[C@@H]2CCN(Cc3ccoc3)C[C@@H]2O1 | 49.4
CCOc1cc(C(=O)n2cccn2)cc(OCC)c1OCC | -30.6
CCOC(=O)c1sc2ccsc2c1CNS(C)(=O)=O | 7.925
Cc1cnccc1CN1CC[C@H](Oc2cccc(F)c2)[C@@](C)(O)C1 | 48.6
COc1ccc(C(=O)NCC(c2cccn2C)N2CCN(C)CC2)cc1 (centres undefined) | 6.83
CC(=O)N1CCC(NC(=O)c2cc(S(N)(=O)=O)ccc2C)CC1 | -21.3
Cc1nccc(CNC(=O)NCCC(=O)N2CCCc3ccccc32)n1 | -15
Cc1ccc(CN2Cc3nccn3CC(Cn3cccn3)C2)s1 (centres undefined) | 45.7
O=C(c1ccc2c(c1)[nH]c(=O)n2C1CCCC1)N1CCSCC1 | -6.72
CCn1cc(-c2cc(-c3cc(CC(=O)O)cs3)nc(N)c2C#N)c(C)n1 | 37.6
Cc1nnsc1-c1nnc2sc(C3CCC3)nn12 | -13.1
Cc1nnc(Nc2cccc(C3CCCN(Cc4ncc[nH]4)C3)n2)s1 (centres undefined) | 62.9
Cc1nonc1-c1nc(C(C)C)nn1-c1ccc2c(c1)OCO2 | 82
Cc1cc(C)c2c(C(=O)N(C)C)cc(-c3cnc(N)nc3)nc2c1 | 5.91
Cc1cc(C)n(C2CCCN(C(=O)c3ccc(F)c(F)c3)C2)n1 (centres undefined) | 18.7
c1cnc(N2CCCC(c3n[nH]c4ncccc34)C2)nc1 (centres undefined) | -27.1

Compound | INHIBITION [%]
Cn1cnc(CNC(=O)c2ccccc2-n2cc(CN)cn2)c1 | -5.71
c1cnc(N2Cc3nccn3CC(COc3cccnc3)C2)nc1 (centres undefined) | -13.2
COc1ccc(C2CCCN2C(=O)NCCCn2cccn2)cc1 (centres undefined) | 56
O=C(NCc1ccccc1F)N1CCCCC1C1OCCO1 (centres undefined) | -6.88
CCN1CCN(Cc2nc(Cc3ccccc3)n[nH]2)CC1 | -7.17
Cc1ccc2c(n1)N(CC1CC1)CCN(C(=O)NC1CC1)C2 | 30.3
CCc1c(C)nc2ccccc2c1N1CCC(C(=O)NC)CC1 | 52.2
CCn1nc(C)c(CCNC(=O)c2cccc(-n3cccn3)c2)c1C | 72.5
CNC(=O)c1ccc(OC2CCN(S(C)(=O)=O)CC2)c(Cl)c1 | -22.1
O=C(Cn1ccnc1)N1C[C@@H]2CC[C@H](Oc3ccccc3)[C@@H]2C1 | 24.5
CCNC(=O)C(C)NC(=O)Nc1ccccc1SCC (centres undefined) | 5.17
CCCN1CCN(Cc2cc(Cl)cc(Cl)c2)[C@H]2CS(=O)(=O)C[C@H]21 | 50.5
Cc1ccc(OC2CCN(S(=O)(=O)N(C)C)CC2)nc1 | 35.4
CNC(=O)[C@@]12CCC3(CCN(S(C)(=O)=O)CC3)[C@@H]1CN(C(C)=O)C2 | 40.1
CC(C)(C)CC(=O)NS(=O)(=O)c1ccc(C#N)cc1C(F)(F)F | 19.2
O=C(N1CCCC(n2cncn2)C1)C1(c2ccccc2F)CCCC1 (centres undefined) | 22.3
O=C1CCN(C(=O)c2csc(-c3ccc(C(F)(F)F)cc3)n2)CCN1 | -1.26
CC(C)c1nncn1CCNC(=O)c1c(O)cc(F)cc1F | 8.86
C1CC(c2noc(C3CC3)n2)N(Cc2nnc(C3CC3)o2)C1 (centres undefined) | 15.75
CC(=O)Nc1ncc(S(=O)(=O)Nc2cccc(F)c2)s1 | -13
Fc1ccc(NCc2nnsc2Cl)c(OC(F)F)c1 | 47.4
